Reference: PubChem BioAssay (NCATS)
Results filed as inconclusive are left out. Activity calls are given as the source filed them. Calls come from the whole dose curve; as a rule, active = well fitted cell-killing curve with a large enough effect; inconclusive = small, poorly fitted or top-dose-only effect; inactive = flat fitted curve, though single readings scatter.
% is set by controls: 0 for no effect and ±100 for the full control effect; potency is the fitted concentration of half-maximal effect.

Test: Cell Viability - H-4-II-E (AID 543); note: nearly all actives have a fitted effect of over 35% in size
Conditions: H-4-II-E rat hepatoma viability; series mostly up to 92.2 µM; activity change, negative = cytotoxic: at the top concentration
Source text: NIH Chemical Genomics Center [NCGC]
NIH Molecular Libraries Screening Centers Network [MLSCN]
National Institutes of Environmental Health Sciences [NIEHS]
National Toxicology Program [NTP]
We have developed a 1536-well cell-based assay for quantitative high throughput screening (qHTS) against a number of cell lines to determine in vitro cytotoxicity of small molecules. This particular assay uses the H-4-II-E cell line which is derived from rat hepatoma.
NCGC Assay Protocol Summary:
The CellTiter-Glo luminescent cell viability assay (Promega) is a homogeneous method to measure the number of viable cells in culture. The end point readout of this assay is based on quantitation of intracellular ATP, an indicator of metabolic activity, using the luciferase reaction. Luciferase catalyzes the oxidation of beetle Luciferin to oxyluciferin and light in the presence of ATP. The luminescent signal is proportional to amount of ATP present.
Using the CellTiter-Glo luminescent cell viability assay, the amount of cellular ATP was measured in the H-4-II-E cell line with complete culture medium following compound treatment for 40 hours. The assay was performed in opaque white Kalypsys 1536-well plates. In the screen, tamoxifen and doxorubicin were used as positive controls. Library compounds were measured for their ability to cause acute toxicity in the cell line, as reflected by a decrease in intracellular ATP levels, in a concentration-dependent manner. […] AC50 values were determined from concentration-response data modeled with the standard Hill equation.
qHTS protocol fo CellTiter Glo H-4-II-E cellular assay
[Step] [Parameter] [Value] [Description]
1. Reagent; 5 uL; 1500 H-4-II-E cells/well
2. Time; 5 hr; 37 °C incubation
4. Controls; 23 nL; Tamoxifen 0.34 uM to 100 uM & Doxorubicin 0.02 nM to 100 uM
5. Time; 40 hr; 37 °C incubation
6. Reagent; 5 uL; CellTiter Glo reagent
7. Time; 20 min; Room Temperature
8. Detection; Luminescence; Viewlux plate reader
Keywords: cell viability, cytotoxicity, H-4-II-E cell line, luminescence, NTPHTS, NTPHTS_NCGC, NIEHS, EPA, DSSTox, MLSMR, MLSCN, NIH Roadmap, qHTS, NCGC
In the case of `Cc1cccc(C#N)c1`, the “activity change, negative = cytotoxic” value is reported as -9.09% (inactive). In the case of `COc1ccc(N)cc1`, the Potency is reported as “inactive”. In the case of `CCC[CH2][Sn]([Cl])([Cl])[Cl]`, the “activity change, negative = cytotoxic” value is reported as -2.18% (inactive). For `Oc1ccc(Cl)cc1Cl`, the “activity change, negative = cytotoxic” value was -2.8% (inactive). With `CCCCOCCOP(=O)(OCCOCCCC)OCCOCCCC` the “activity change, negative = cytotoxic” value was -12.8% (inactive). With `Nc1ccc(Br)cc1` the “activity change, negative = cytotoxic” value was -5.71% (inactive). For `S=C=Nc1cccc2ccccc12`, the “activity change, negative = cytotoxic” value was -12.6% (inactive). For `CC(C)(OO)c1ccccc1`, the Potency was 25.1 µM (active). For `CC(=O)[O-].CC(=O)[O-].O.O.O.[Pb+2]`, the Potency was “inactive”. In the case of `ClC(Cl)(Cl)c1ccccc1`, the Potency is reported as “inactive”. For `Clc1nc(Cl)nc(Cl)n1`, the “activity change, negative = cytotoxic” value was -7.3% (inactive). With `O=NN(CCO)CCO` the “activity change, negative = cytotoxic” value was -4.95% (inactive). In the case of `Brc1ccccc1`, the “activity change, negative = cytotoxic” value is reported as -5.87% (inactive). For `Cc1ccc2ccccc2c1`, the “activity change, negative = cytotoxic” value was -1.71% (inactive). For `C=CCc1ccc(OC)cc1`, the “activity change, negative = cytotoxic” value was 2.51% (inactive). With `Brc1ccc(Oc2cc(Br)c(Br)cc2Br)c(Br)c1` the “activity change, negative = cytotoxic” value was -29.3% (inactive). In the case of `COP(=S)(OC)Oc1ccc([N+](=O)[O-])cc1`, the “activity change, negative = cytotoxic” value is reported as -9.67% (inactive). In the case of `Cc1ccccc1N`, the Potency is reported as “inactive”. In the case of `CCCCCCCC(=O)Cl`, the “activity change, negative = cytotoxic” value is reported as 9.18% (inactive). In the case of `C=CC(=C)C`, the “activity change, negative = cytotoxic” value is reported as -0.943% (inactive). In the case of `C/C=C/c1ccc2c(c1)OCO2`, the “activity change, negative = cytotoxic” value is reported as -4.5% (inactive). For `ClC(Cl)=C(Cl)C(Cl)=C(Cl)Cl`, the “activity change, negative = cytotoxic” value was -1.11% (inactive). For `Clc1cccc(C(Cl)(Cl)Cl)n1`, the “activity change, negative = cytotoxic” value was 2.29% (inactive). In the case of `C=CC1CC=CCC1` (stereo not given), the “activity change, negative = cytotoxic” value is reported as 1.4% (inactive). For `c1nc[nH]n1`, the “activity change, negative = cytotoxic” value was -4.73% (inactive). For `c1ccc(OP(Oc2ccccc2)Oc2ccccc2)cc1`, the “activity change, negative = cytotoxic” value was 0.0844% (inactive). In the case of `CC(Cl)Cl`, the “activity change, negative = cytotoxic” value is reported as -10.8% (inactive). In the case of `O=C=NC1CCCCC1`, the Potency is reported as “inactive”. With `C=CC(C)=O` the “activity change, negative = cytotoxic” value was 10.4% (inactive). With `C[N+](C)(C)Cc1ccccc1` the “activity change, negative = cytotoxic” value was 0.291% (inactive). In the case of `CCN(CC)c1ccccc1`, the “activity change, negative = cytotoxic” value is reported as 0.831% (inactive). In the case of `BrCCBr`, the “activity change, negative = cytotoxic” value is reported as -4.9% (inactive). With `O=[N+]([O-])c1cccc2ccccc12` the “activity change, negative = cytotoxic” value was 0.332% (inactive). For `OCC(Br)CBr` (stereo not given), the “activity change, negative = cytotoxic” value was -1.87% (inactive). In the case of `CCCCOC(=O)c1ccccc1C(=O)OCCCC`, the “activity change, negative = cytotoxic” value is reported as -0.878% (inactive). For `CCCCCCCCCc1ccc(O)cc1`, the “activity change, negative = cytotoxic” value was -14.3% (inactive). In the case of `O=C1C(Cl)=C(Cl)C(=O)C(Cl)=C1Cl`, the Potency is reported as 50.1 µM (active). With `Cc1ccc(O)c(C)c1` the “activity change, negative = cytotoxic” value was -1.99% (inactive). In the case of `CCCOC(=O)c1ccccc1C(=O)OCCC`, the “activity change, negative = cytotoxic” value is reported as -6.76% (inactive). With `COC(=O)NC(=S)Nc1ccccc1NC(=S)NC(=O)OC` the “activity change, negative = cytotoxic” value was -21.6% (inactive).
